CHX counter: Cycloheximide Counterscreen for Small Molecule Inhibitors of Shiga Toxin. AID 2314, 2010. actives 12% (n = 300,000). cell reporter, cycloheximide protein synthesis inhibition counterscreen. max response, %; in the data active means max response mostly above about 13%, no sharp cut-off; inactive means mostly below about 14%; further: read at 38.3 µM for the half of the compounds with a filed dose; 0% is about no effect
Tb PYK inh: qHTS of Trypanosoma Brucei Inhibitors; pyruvate kinase (Trypanosoma brucei), Q57TT1; TbPYK enzyme, Kinase-Glo Plus ATP luminescence, 45 min; Potency, µM (highest dose often 76.8 µM), for inactives: at the top dose activity, negative = inhibition, hits mostly inhibitors; actives 0.12% (n = 410,000); AID 624173, 2012; further: potency means the concentration at half of the fitted maximal effect; on the % scale 0 is the no-effect control and ±100 the full control effect; nearly all actives have a fitted effect of over 50% in size
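Quantitative HTS: titrated library compounds versus trypanosomal pyruvate kinase in TEA buffer (pH 7.2) containing KCl, MgCl2, BSA and Tween-20. Reactions were initiated with ADP, 130 uM final. Kinase-Glo Plus luminescence was read after 45 min at RT.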
FBPA Giardia inh: qHTS Assay for Inhibitors of Fructose-1,6-bisphosphate Aldolase from Giardia Lamblia | A8B2U2 | purified Giardia FBPA | Potency, µM (doses to about 59.6 µM), for the others: at the top dose activity, negative = inhibition, usual class: inhibitors | actives 0.71% (n = 290,000) | AID 2451, 2010; further: potency means the concentration at half of the fitted maximal effect; on the % scale 0 is the no-effect control and ±100 the full control effect; nearly all actives have a fitted effect of over 55% in size
Target sequence (A8B2U2 whole entry, looked up): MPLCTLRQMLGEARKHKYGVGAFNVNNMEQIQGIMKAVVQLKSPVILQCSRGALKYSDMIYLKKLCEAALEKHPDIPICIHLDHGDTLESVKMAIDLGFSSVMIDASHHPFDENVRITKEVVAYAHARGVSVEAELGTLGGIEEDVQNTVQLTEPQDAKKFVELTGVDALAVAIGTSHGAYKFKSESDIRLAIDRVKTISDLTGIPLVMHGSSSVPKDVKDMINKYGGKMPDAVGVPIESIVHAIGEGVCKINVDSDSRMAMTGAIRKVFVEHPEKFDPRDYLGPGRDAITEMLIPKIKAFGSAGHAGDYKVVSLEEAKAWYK
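Giardia FBPA (40 nM reagent) was preincubated 10 min at RT with compound (up to 57.5 uM final), then substrate plus GAPDH/TPI/NAD/arsenate coupling system with diaphorase/resazurin was added; resorufin fluorescence (525/598 nm) was read after 20 min.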
Shiga inhibitor: A qHTS for Small Molecule Inhibitors of Shiga Toxin; actives 9.2% (n = 290,000); inhibition, % at 38.7 µM; Vero cells, Shiga toxin protein synthesis inhibition reporter; in the data active means inhibition mostly above about 28%, no sharp cut-off; inactive means mostly below about 43%; further: 0% is about no effect
RE007 growth inh: qHTS Assay for Inhibitors of the HIV-1 protein Vpr | AID 651644, 2012 | actives 0.21% (n = 360,000) | S. pombe RE007 Vpr strain, BacTiter-Glo ATP luminescence, 24 h | Potency, µM (highest dose often 92.2 µM), without a hit: at the highest dose activity change, negative = less growth, most hits filed as inhibitors; active means well fitted falling curve with a large enough effect; inconclusive means small, poorly fitted or top-dose-only effect; inactive means no such curve, though single readings can be large or run the other way; further: potency means the concentration at half of the fitted maximal effect; on the % scale 0 is the no-effect control and ±100 the full control effect; nearly all actives have a fitted effect of over 50% in size
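Fission yeast strain RE007, carrying one chromosomally integrated HIV-1 vpr copy, was seeded at OD 0.01 in PMG+AL medium with 23 nL pinned compound. After 24 h at 30 °C and 99% humidity, viability was read by BacTiter-Glo luminescence.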
LmPK inh: qHTS Assay for Inhibitors of Leishmania Mexicana Pyruvate Kinase (LmPK) | Q27686 | purified LmPK, Kinase-Glo ATP luminescence, 1 h | Potency, µM (doses to about 57.5 µM), without a hit: at the top dose activity change, negative = inhibition, actives largely listed as inhibitors | actives 0.37% (n = 290,000); further: potency means the concentration at half of the fitted maximal effect; on the % scale 0 is the no-effect control and ±100 the full control effect
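ATP generated from ADP (0.1 mM) and PEP (0.5 mM) by 0.1 nM LmPK over 1 h at room temperature (pH 7.2 imidazole buffer) was detected by coupled luciferase luminescence. Values were normalized to uninhibited and no-enzyme wells.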
An asterisk follows results filed as active; [ ] = remark or other dose. The full list was thinned out, with hits kept by preference. Unless noted, the call rests on the fitted dose curve; in most records, active means well fitted curve in the direction sought with a large enough effect; inconclusive means small, poorly fitted or top-dose-only effect, or another doubt; inactive means no such curve, though single readings can be large; an effect the other way counts as inactive or inconclusive.

CCC(C(=O)Nc1ccccc1C(=O)OC)n1c(C)c2cnn(-c3ccccc3)c(=O)c2c1C (stereo unspecified) was read as Tb PYK inh 1.4%.
Screening COC(=O)[C@@]1(Cc2ccc(OC)cc2)[C@@H]2[C@@H](CC(=O)[C@H]2CC(=O)C(=O)N2CCCC2)CN1C(=O)c1ccccc1 returned FBPA Giardia inh -15.5%.
CNC(=O)/C(C#N)=C/c1ccc(-c2ccccc2[N+](=O)[O-])o1 was read as CHX counter 36.2*, Tb PYK inh -0.7%, FBPA Giardia inh inconclusive, Shiga inhibitor 34.8, RE007 growth inh -6.7% and LmPK inh 0.4%.
CC(C)c1ccc(Nc2nc3ccc(C(=O)c4ccccc4)cc3n3cnnc23)cc1 was read as Tb PYK inh 0.5%[15.4 µM].
CCc1ccccc1NC(=O)c1cc(S(=O)(=O)N(CC)c2ccccc2)ccc1F was read as Tb PYK inh 0.1%.
Screening Cc1ccc(/C=C/c2nnc(-c3cccs3)o2)cc1 returned CHX counter 46.5*, Tb PYK inh 1.2%, FBPA Giardia inh 0.3%, Shiga inhibitor 47.6*, RE007 growth inh -5.5% and LmPK inh -11.7%.
O=C(COC(=O)c1ccco1)Nc1nc2ccccc2s1 was read as CHX counter 21.5*, Tb PYK inh -0.9%, FBPA Giardia inh -11.3%, Shiga inhibitor 32.2, RE007 growth inh -7.6% and LmPK inh 0.4%.
`Cc1cccc(CSc2nc3c(sc4ccccc43)c(=O)n2CCC(=O)NC(C)C)c1` gave Tb PYK inh 2.9%.
`O=C(O)CCc1ccc(-c2ccccc2)n1-c1cccc(C(=O)O)c1` gave CHX counter 131.1*, Tb PYK inh -9.0%, FBPA Giardia inh -0.2%, Shiga inhibitor 173.6*, RE007 growth inh -15.5% and LmPK inh -3.8%.
For C/C(=N\NC(=O)c1c[nH]c2ccccc12)c1ccco1 the results were CHX counter 70.9*, Tb PYK inh 1.0%, FBPA Giardia inh -9.8%, Shiga inhibitor 61.4*, RE007 growth inh -3.4% and LmPK inh -16.8%.
Cc1cc2nc(-c3ccc(SCc4ccccn4)nc3)[nH]c2cc1C was read as CHX counter 33.8*, Tb PYK inh -3.3%, FBPA Giardia inh -21.3%, Shiga inhibitor 98.1*, RE007 growth inh 3.1% and LmPK inh -6.7%.
For Cc1cccc(NC(=O)c2ccc(S(=O)(=O)C(F)F)cc2)c1C the results were CHX counter 16.1*, Tb PYK inh -2.0%, FBPA Giardia inh -1.8%, Shiga inhibitor 23.5, RE007 growth inh 15.9% and LmPK inh 1.5%.
Screening CCCn1nnc(NC(=O)/C=C/c2ccco2)n1 returned CHX counter 13.6, Tb PYK inh -3.7%, FBPA Giardia inh 5.4%, Shiga inhibitor 16.6, RE007 growth inh -1.1% and LmPK inh -1.0%.
For Cc1ccc(NC(=O)/C=C/c2ccccc2)c(Br)c1 the results were Tb PYK inh -8.8%.
`O=C(COC(=O)Cc1ccccc1F)Nc1ccc2c(c1)OCO2` gave CHX counter 5.9, Tb PYK inh -7.4%, FBPA Giardia inh -4.5%, Shiga inhibitor -4.6, RE007 growth inh 24.4% and LmPK inh 1.0%.
Cc1cn2c(=O)cc(COC(=O)c3ccc(NC(=O)COc4ccc(C)c(C)c4)cc3)nc2s1 was read as Tb PYK inh -6.9%.
`CC(Cc1ccccn1)NC(=O)CCc1nnc(C2CCCCC2)o1` (stereo unspecified) gave CHX counter 10.7*, Tb PYK inh 1.6%, FBPA Giardia inh 0.8%, Shiga inhibitor 14.9, RE007 growth inh -8.1% and LmPK inh -0.2%.
For O=C(/C=C/c1ccccc1)Oc1ccc(C(=S)N2CCOCC2)cc1 the results were CHX counter 15.2, Tb PYK inh 0.9%, FBPA Giardia inh 0.9%, Shiga inhibitor -5.3, RE007 growth inh -3.9% and LmPK inh 1.9%.
`COc1ccc(-c2nc(C#N)c(NCc3ccc(F)cc3)o2)cc1OC` gave CHX counter 24.1*, Tb PYK inh 0.7%, FBPA Giardia inh 0.0%, Shiga inhibitor 44.7, RE007 growth inh -3.0% and LmPK inh 1.9%.
Screening CC(NC(=O)CCSCc1ccccc1F)c1ccccc1 (stereo unspecified) returned CHX counter 57.6*, Tb PYK inh 0.8%, FBPA Giardia inh 3.0%, Shiga inhibitor 64.6*, RE007 growth inh 6.1% and LmPK inh 5.0%.
For O=C(OCc1nc2ccccc2s1)c1ccco1 the results were CHX counter 36.4*, Tb PYK inh -1.8%, FBPA Giardia inh 0.7%, Shiga inhibitor 90.4*, RE007 growth inh -5.8% and LmPK inh -3.5%.
Screening CCc1ccc(/C(C)=N/NC(=O)c2c[nH]c3ccccc23)s1 returned CHX counter 17.9*, Tb PYK inh 1.8%, Shiga inhibitor 19.2, RE007 growth inh 18.5% and LmPK inh -3.9%.
CCCCNC(=O)COC(=O)c1ccc(Cl)c(S(=O)(=O)N2CCCC2)c1 was read as CHX counter 12.1, Tb PYK inh -2.7%, FBPA Giardia inh 3.4%, Shiga inhibitor 17.8, RE007 growth inh 13.0% and LmPK inh 6.0%.
Screening Cc1ccc(-c2cn3nc(C)c(C)nc3n2)cc1 returned CHX counter 23.8*, Tb PYK inh -12.1%, FBPA Giardia inh -9.8%, Shiga inhibitor 31.9*, RE007 growth inh -10.9% and LmPK inh inconclusive.
For Cc1cccc(NC(=O)CCSc2ccccn2)c1 the results were CHX counter 74.8*, Tb PYK inh -5.6%, FBPA Giardia inh -4.7%, Shiga inhibitor 74.0*, RE007 growth inh -25.0% and LmPK inh 2.2%.
Screening Cc1ccc(NC(=O)CSc2nc3nc(C)c(Cc4ccccc4)c(C)n3n2)cc1 returned Tb PYK inh 21.0%.
`CCN(CC)C(=O)c1sc2c(c1C)c(=O)n(-c1ccc(Cl)c(Cl)c1)c(=O)n2Cc1cc(=O)n2c(C)cccc2n1` gave Tb PYK inh 1.7%.
For Cc1ccccc1-c1ccc2ncnc(N3CCOCC3)c2c1 the results were FBPA Giardia inh 1.3%.
O=C(CCn1cnc2ccccc2c1=O)NCc1ccccc1 was read as Tb PYK inh 3.1%.
CCCc1cc2c(=O)c(-c3ccccn3)coc2cc1OC was read as CHX counter 44.5*, Tb PYK inh -3.2%, FBPA Giardia inh 7.6%, Shiga inhibitor 90.1*, RE007 growth inh -1.2% and LmPK inh 0.6%.

High-throughput results as filed in PubChem.
